A short description of the assay: viability loss in HEK293 cells – cell-based, plate reader, cherry-picked samples, cytotoxicity control, dose response (AID 743446). Conditions: stronger effect = lower value; at 26 µM unless noted.

Molecules are shown by their SMILES. Potency and affinity values are given separately. Unmarked numbers belong to inactive results. How the calls were made is not given here.

For the molecule `COc1ccc(NC(=O)N(C)C[C@@H]2OCCCC[C@H](C)Oc3ccc(NC(=O)NC4CCCCC4)cc3C(=O)N([C@H](C)CO)C[C@@H]2C)cc1`, the max activity was 7.92% [at 0.195 µM].
Then `COc1ccccc1N/C=C/c1onc(C)c1[N+](=O)[O-]`, with -8.08% [at 0.8 µM]; and `C[C@H](CO)N1C[C@H](C)[C@H](CN(C)C(=O)Nc2ccc3c(c2)OCO3)OCCCC[C@H](C)Oc2ccc(NC(=O)NC3CCCCC3)cc2C1=O`, with -16.6%.
Then `O=C(c1ccc2c(c1)OCCO2)C1CCN(S(=O)(=O)c2ccc(F)cc2)CC1`, with 25.1% [at 0.1 µM]; and `C[C@H](CO)N1C[C@H](C)[C@H](CN(C)C(=O)Nc2cccc3ccccc23)OCCCC[C@H](C)Oc2ccc(NC(=O)C3CCCCC3)cc2C1=O`, with 31.6% [at 12 µM]; and `CO[C@H]1CN(C)C(=O)c2ccc(NC(=O)c3ccc(-c4ccccc4)cc3)cc2OC[C@@H](C)NC[C@@H]1C`, with 20.6% [at 0.8 µM].
As for `CN1CCN(c2ccc(NC(=O)N3CCc4ccccc43)cc2)CC1`, the figure is 17.5% [at 1.6 µM]; as for `CCS(=O)(=O)N1Cc2ccccc2CC1C(=O)Nc1nc2ccccc2s1` (configuration not stated), 11.4% [at 0.38 µM]; as for `CN(C)c1ccc(NC(=O)c2cnsn2)cc1`, -9.61% [at 12 µM].
In the case of `CCCn1c(C)cc(C(=O)CN2C(=O)c3ccccc3S2(=O)=O)c1C`, the max activity was -16% [at 3 µM].
On to `Cc1ccc(NC(=O)c2sc3ccccc3c2Cl)nc1`, for which the max activity is 24.8% [at 12 µM].
For `CC(C)C(=O)N1CCN(c2ccc(NC(=O)COc3ccccc3[N+](=O)[O-])cc2)CC1`, the max activity is -46.9%.
Then `Nc1nccc(-c2cc(-c3ccc(Cl)cc3Cl)no2)n1`, with 47.2% [at 6 µM]; and `CCOC(=O)c1sc(NC(=O)Nc2ccccc2F)nc1C`, with -21.8% [at 0.05 µM]; and `COc1cc(NC(=O)c2cccs2)c(C(=O)OCC(=O)c2cc(C)n(-c3ccccc3)c2C)cc1OC`, with 17.2%.
Then `O=C(CN1CCOc2ccccc21)NCc1ccc(F)cc1`, with 16.4% [at 6 µM].
Then `CO[C@H]1CN(C)C(=O)c2ccc(NC(=O)C3CC3)cc2OC[C@@H](C)N(C(=O)Cc2ccccn2)C[C@H]1C`, with 22% [at 1.6 µM]; and `COc1ccc2c3c([nH]c2c1)[C@H](CO)N(C(C)=O)CC31CCN(C(=O)CN2CCOCC2)CC1`, with 11.8% [at 0.38 µM]; and `O=C(COC(=O)c1ccccc1C(=O)c1ccc(Cl)c([N+](=O)[O-])c1)NC1CC1`, with 8.38% [at 6 µM].
With `CC(C)CCn1cnc2c(oc3nc4c(cc32)CCCC4)c1=O`, the max activity was -17.8%.
Take `C[C@@H]1CN([C@@H](C)CO)C(=O)c2cccc(NC(=O)c3ccc(-c4nccs4)cc3)c2O[C@@H]1CN(C)C(=O)Nc1ccc(C(F)(F)F)cc1`: the max activity was -9.8%.
Turning to `CSc1nnc(NC(=O)c2ccc3c(c2)OCO3)s1`, the max activity is -9.38% [at 12 µM].
Then `N#Cc1cccc(-c2ccc([C@@H]3[C@H](CO)N4CCCCN(C(=O)Nc5cccc(F)c5)C[C@@H]34)cc2)c1`, with 4.74% [at 12 µM]; and `Cc1ccc2nc(-c3ccccc3)nn2c1`, with 68.6% [at 3 µM].
`CC(C)c1ccc2c(c1)C(N1CCNCC1)Cc1ccc(F)cc1S2` (configuration not stated): the max activity is -119%.
On to `C[C@H](CO)N1C[C@H](C)[C@H](CN(C)C(=O)Nc2ccc3c(c2)OCO3)OCCCC[C@H](C)Oc2ccc(NC(=O)C3CCCCC3)cc2C1=O`, for which the max activity was 17.6%.
In the case of `C[C@H]1CN([C@@H](C)CO)C(=O)c2cc(NC(=O)Nc3ccccc3)ccc2O[C@H]1CN(C)Cc1ccc(-c2ccccc2)cc1`, the max activity was 25.6% [at 0.1 µM].
Then `COc1ccc(-n2ncc3c(N(C)C4CCCCC4)ncnc32)cc1`, with 31.2% [at 0.05 µM]; and `COc1ccc2oc(-c3ccccc3)cc(=O)c2c1`, with -14.7% [at 12 µM].
In the case of `O=C(c1ccc(F)cc1)N1CC(=O)N2[C@@H](CO)[C@@H](c3ccc(C#CC4CCCC4)cc3)[C@@H]2C1`, the max activity is 32.7% [at 6 µM].
As for `O=C(Nc1ccc(N2CCN(C(=O)c3ccc(Cl)cc3)CC2)cc1)c1cc2ccccc2o1`, the figure is 21.1% [at 0.05 µM]; as for `O=C(NCCc1ccc(Cl)cc1)c1ccc2c(c1)OCCO2`, 19.7% [at 0.8 µM].
On to `Cc1ccc(Nc2nc(N)c3ccccc3n2)cc1C`, for which the max activity is -37.4%.
Then `CC(C)NC(=O)Nc1ccc2c(c1)C(=O)N([C@H](C)CO)C[C@@H](C)[C@H](CN(C)S(C)(=O)=O)OCCCC[C@H](C)O2`, with 43.1%; and `CN1c2ccc(-c3ccc(F)cc3)cc2[C@H]2[C@H](CCN2C(=O)Nc2ccc(F)cc2)[C@H]1CO`, with 39.2% [at 1.6 µM].
Then `COc1ccc2nc(NC(=O)c3ccccc3F)sc2c1`, with 34.9% [at 3 µM]; and `Cc1ccc(NC(=O)c2ncn(CC(=O)NCc3ccc4[nH]ccc4c3)n2)cc1C`, with 8.88%.

Values taken from PubChem BioAssay AID743446 (Broad Institute, 2014).
